{"source": "the supplement of paper PMC12532568", "note": "Where a name gives a salt, the structure may show the parent alone."}
{"tested_on": "Danio rerio larvae Tg(actc1b:ZsGreen-LC3), 3 dpf", "assay": "LC3 puncta relative area vs vehicle, without NH4Cl (log2 fold change); higher = more autophagosomes", "conditions": "10 µM; treatment time 16 h; NH4Cl: none", "protocol": "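Transgenic Tg(actc1b:ZsGreen-map1lc3) zebrafish larvae (2 dpf) were treated for 16 h with Tocris library compounds at 10 µM (n = 12 larvae per compound). Skeletal-muscle LC3 puncta area relative to body area was measured by high-content confocal imaging before and after 4 h of 100 mM NH4Cl (autophagic flux), normalised to vehicle (DMSO), and reported as log2 fold change.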"}
{"smiles": "N[C@H](C(=O)O)c1ccc(O)c(C(=O)O)c1", "note": "[(S)-3-Carboxy-4-hydroxyphenylglycine]", "LC3 puncta (log2)": 0.267}
{"smiles": "O=C(OCCN1CCCCC1)c1c[nH]c2ccccc12", "LC3 puncta (log2)": 0.11}
{"smiles": "CCC1(c2ccccc2)C(=O)NCNC1=O", "note": "[Primidone]", "LC3 puncta (log2)": 0.333}
{"smiles": "Cc1ccc(/C(=C\\CN2CCCC2)c2ccccn2)cc1", "note": "[trans-Triprolidine hydrochloride]", "LC3 puncta (log2)": -0.298}
{"smiles": "O=C(OCCN1CCOCC1)C1(c2ccccc2)CCCCC1", "note": "[PRE-084 hydrochloride]", "LC3 puncta (log2)": 0.215}
{"smiles": "N[C@@H](CSS(=O)(=O)O)C(=O)O", "note": "[S-Sulfo-L-cysteine sodium salt]", "LC3 puncta (log2)": -0.101}
{"smiles": "Clc1cccc(Nc2nnc(-c3ccccc3)c3ccccc23)c1", "LC3 puncta (log2)": 0.29}
{"smiles": "CC1=C(/C=C/C(C)=C/C=C/C(C)=C/C(=O)O)C(C)(C)CCC1", "note": "[Retinoic acid]", "LC3 puncta (log2)": 0.44}
{"smiles": "c1ccc(CN2CCC3(CCc4ccccc43)CC2)cc1", "note": "[L-693,403 maleate]", "LC3 puncta (log2)": -0.0234}
{"smiles": "CC(C)NCC(O)c1ccc2ccccc2c1", "note": "(stereo not given) [Pronethalol hydrochloride]", "LC3 puncta (log2)": 0.437}
{"smiles": "CNCCCCOc1ccccc1Cc1ccccc1", "note": "[Bifemelane]", "LC3 puncta (log2)": 0.531}
{"smiles": "CSc1ccc2c(c1)C(N1CCN(C)CC1)Cc1ccccc1S2", "note": "(stereo not given) [Methiothepin maleate]", "LC3 puncta (log2)": -0.425}
{"smiles": "Cc1ccc(OCC(O)C(C)NC(C)C)c2c1CCC2", "note": "(stereo not given) [ICI 118,551 hydrochloride]", "LC3 puncta (log2)": -0.0345}
{"smiles": "O=[N+]([O-])c1cccc2c(Br)[nH]nc12", "note": "[3-Bromo-7-nitroindazole]", "LC3 puncta (log2)": 0.159}
{"smiles": "c1ccc(CN(CC2=NCCN2)c2ccccc2)cc1", "note": "[Antazoline hydrochloride]", "LC3 puncta (log2)": 0.664}
{"smiles": "O=S(=O)(c1cccc2c(Cl)cccc12)N1CCCNCC1", "note": "[ML 9 hydrochloride]", "LC3 puncta (log2)": 0.232}
{"smiles": "CC(=O)N[C@@H](CC(=O)N[C@@H](CCC(=O)O)C(=O)O)C(=O)O", "note": "[Spaglumic acid]", "LC3 puncta (log2)": -0.106}
{"smiles": "CCCC[C@@H](C=O)NC(=O)[C@H](CC(C)C)NC(=O)OCc1ccccc1", "note": "[Calpeptin]", "LC3 puncta (log2)": 1.15}
{"smiles": "CC(N)(Cc1ccc(O)c(O)c1)C(=O)O", "note": "(stereo not given)", "LC3 puncta (log2)": 0.269}
{"smiles": "N[C@H](C(=O)O)c1cc(O)cc(O)c1", "LC3 puncta (log2)": 0.537}
{"smiles": "O=C(NCCN1CCCCC1)c1ccc(I)cc1", "note": "[N-[2-(Piperidinylamino)ethyl]-4-iodobenzamide]", "LC3 puncta (log2)": 0.492}
{"smiles": "CC(C)CC(NC(=O)OCC1c2ccccc2-c2ccccc21)C(=O)O", "note": "(stereo not given)", "LC3 puncta (log2)": 0.0242}
{"smiles": "CC(=O)N[C@@H](Cc1c[nH]c2ccccc12)C(=O)OCc1cc(C(F)(F)F)cc(C(F)(F)F)c1", "LC3 puncta (log2)": 0.214}
{"smiles": "CC(CCCCC(=O)Nc1ccc(C(F)(F)F)cc1)NCCc1cnc[nH]1", "note": "(stereo not given) [HTMT dimaleate]", "LC3 puncta (log2)": 0.258}
{"smiles": "c1ccc2sc(N3CCN(Cc4ccc5c(c4)OCO5)CC3)nc2c1", "note": "[2-[1-(4-Piperonyl)piperazinyl]benzothiazole]", "LC3 puncta (log2)": 0.135}
{"smiles": "NC(=O)Nc1sc(-c2ccc(F)cc2)cc1C(N)=O", "LC3 puncta (log2)": 0.302}
{"smiles": "CN(C)CCCSC(=N)N", "note": "[Dimaprit dihydrochloride]", "LC3 puncta (log2)": 0.203}
{"smiles": "CC(C)Oc1ccc2c(=O)c3cc(C(=O)O)ccc3oc2c1", "LC3 puncta (log2)": 0.473}
{"smiles": "CN1CCC(=C2c3ccccc3CC(=O)c3sccc32)CC1", "note": "[Ketotifen fumarate]", "LC3 puncta (log2)": 0.589}
{"smiles": "COC(=O)C1=C(C)NC(C)=C(C(=O)OCCSc2ccccc2)C1C", "note": "(stereo not given)", "LC3 puncta (log2)": 0.00326}
{"smiles": "CC(C)NC[C@H](O)COc1cccc2ccccc12", "note": "[(S)-(-)-Propranolol hydrochloride]", "LC3 puncta (log2)": 0.355}
{"smiles": "c1cc2c(cc1C1CCCCC1)c1c3n2CCNC3CCC1", "note": "(stereo not given) [Tetrindole mesylate]", "LC3 puncta (log2)": 0.672}
{"smiles": "CCOC(=O)C1=C[C@]2(CC)CCCN3CCc4c(n1c1ccccc41)[C@@H]32", "note": "[Vinpocetine]", "LC3 puncta (log2)": 0.406}
{"smiles": "CC(C)(C)NC[C@H](O)COc1nsnc1N1CCOCC1", "note": "[(S)-Timolol maleate]", "LC3 puncta (log2)": 0.305}
{"smiles": "COc1ccc(CCN(C)CCc2ccc(OC)c(OC)c2)cc1OC", "note": "[YS-035 hydrochloride]", "LC3 puncta (log2)": 0.265}
{"smiles": "COc1cc(C(=O)OCCCN2CCCN(CCCOC(=O)c3cc(OC)c(OC)c(OC)c3)CC2)cc(OC)c1OC", "note": "[Dilazep]", "LC3 puncta (log2)": 0.175}
{"smiles": "NS(=O)(=O)c1cccc2c1c([N+](=O)[O-])cc1nc(O)c(O)nc12", "LC3 puncta (log2)": 0.286}
{"smiles": "COc1ccccc1N1CCN(CCCCN2C(=O)c3ccccc3C2=O)CC1", "note": "[NAN-190 hydrobromide]", "LC3 puncta (log2)": 0.201}
{"smiles": "CN1CCN(C2=Cc3ccccc3Oc3ccc(Cl)cc32)CC1", "LC3 puncta (log2)": 0.742}
{"smiles": "N[C@H](C(=O)O)c1ccc(C(=O)O)c(O)c1", "note": "[(S)-4-Carboxy-3-hydroxyphenylglycine]", "LC3 puncta (log2)": -0.331}
